# Laboratory results taken from the supplement of paper PMC12340641.
# Where a name gives a salt, the structure may show the parent alone.
# Assays:
# [1] = biological target: IKZF1 (dCK*-IKZF1 fusion in HEK293FT) (UniProt Q13422); experiment: inhibition of IKZF1 HTRF signal (DMSO = 0%, pomalidomide 10 uM = 100%); higher = lower IKZF1 protein level; settings: compound concentration: 5 uM, overnight (~20 h)
# Outline: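 Percent inhibition of IKZF1 signal was calculated per plate with vehicle and a reference degrader as anchors. The anchors were 0% for vehicle and 100% for the degrader, applied to background-subtracted 665/620 nm time-resolved FRET ratios from a commercial HTRF total-IKZF1 kit. Signal came from HEK293FT cells stably expressing an IKZF1 fusion, treated overnight at 37 °C with 5 μM compound in single wells of 384-well plates.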
# [2] = tested on: HEK293FT dCK*-only; experiment: relative growth in counter assay (no AraC = 100%, AraC + DMSO = 0%); higher = more growth rescue independent of IKZF1; settings: compound concentration: 5 uM; AraC concentration: 0.3 uM; overnight pretreatment + 4 days AraC
# Outline: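 Nuclei were counted by imaging after Hoechst 33342 staining on day 5, in HEK293FT cells (300/well, 384-well) expressing only an engineered kinase construct. Compound at 5 μM went in 2 h after seeding, followed after overnight at 37 °C by a nucleoside suicide substrate at 0.3 μM plus medium for 4 days. Per plate, wells lacking suicide substrate defined 100% and those with substrate plus vehicle defined 0%.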
# [3] = tested on: HEK293FT dCK*-IKZF1; experiment: relative growth recovery (pomalidomide 10 uM = 100%, DMSO = 0%); higher = more growth rescue (IKZF1 fusion degradation); settings: compound concentration: 5 uM; AraC concentration: 0.3 uM; overnight pretreatment + 4 days AraC
# Outline: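 HEK293FT cells stably expressing a dCK*-IKZF1 fusion (300/well, 384-well) received 5 μM compound 2 h after seeding. After overnight at 37 °C they received a nucleoside suicide substrate at 0.3 μM plus medium for 4 days. On day 5, Hoechst 33342-stained nuclei were counted by whole-well imaging. Growth recovery was normalised per plate to a reference degrader (100%) and vehicle (0%); values are means of duplicates run on different days.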
# Chain of IKZF1 (dCK*-IKZF1 fusion in HEK293FT) (Q13422 whole entry, looked up, the tested form may be a part): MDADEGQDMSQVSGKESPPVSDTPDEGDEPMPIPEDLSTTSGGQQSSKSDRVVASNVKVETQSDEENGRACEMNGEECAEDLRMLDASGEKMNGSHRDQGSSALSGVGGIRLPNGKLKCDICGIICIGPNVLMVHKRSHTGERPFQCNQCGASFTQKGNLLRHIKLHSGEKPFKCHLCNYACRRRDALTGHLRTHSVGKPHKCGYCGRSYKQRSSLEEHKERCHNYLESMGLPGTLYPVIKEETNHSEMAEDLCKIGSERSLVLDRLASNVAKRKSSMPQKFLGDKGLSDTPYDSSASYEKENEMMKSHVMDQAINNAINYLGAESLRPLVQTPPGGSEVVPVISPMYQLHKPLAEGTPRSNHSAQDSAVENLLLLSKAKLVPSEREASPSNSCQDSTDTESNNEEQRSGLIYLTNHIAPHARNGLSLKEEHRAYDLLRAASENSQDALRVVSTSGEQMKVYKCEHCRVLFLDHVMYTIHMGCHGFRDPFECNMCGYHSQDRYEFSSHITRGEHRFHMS
structure (smiles),measurement,setting,value
CCN(CC)CCCC(C)Nc1nc(C)cc(Nc2ccc3nc(C)cc(N)c3c2)n1 (stereo unspecified),inhibition of IKZF1 HTRF signal,[1],-45.1%
same,relative growth in counter assay,[2],-7.4%
same,relative growth recovery,[3],0.345%
C=C1C(=O)O[C@@H]2C[C@@]3(C)CCC[C@H](C)C3=C[C@H]12 [alantolactone],inhibition of IKZF1 HTRF signal,[1],-31.2%
same,relative growth in counter assay,[2],-28%
same,relative growth recovery,[3],-7.37%
"O=C(CCCCCCC(=O)Nc1ccccc1)NO [Vorinostat (SAHA, MK0683)]",inhibition of IKZF1 HTRF signal,[1],-29.5%
same,relative growth in counter assay,[2],-30.5%
same,relative growth recovery,[3],-11.6%
COC(=O)Nc1nc2ccc(S(=O)c3ccccc3)cc2[nH]1 (stereo unspecified),inhibition of IKZF1 HTRF signal,[1],5.34%
same,relative growth in counter assay,[2],-12.6%
same,relative growth recovery,[3],-3.6%
CC(=O)Oc1ccccc1C(=O)Nc1ncc([N+](=O)[O-])s1,inhibition of IKZF1 HTRF signal,[1],22.3%
same,relative growth in counter assay,[2],-5.9%
same,relative growth recovery,[3],0.37%
CC(=O)[C@]1(O)Cc2c(O)c3c(c(O)c2[C@@H](O[C@H]2C[C@H](N)[C@H](O)[C@H](C)O2)C1)C(=O)c1ccccc1C3=O [Idarubicin HCl],inhibition of IKZF1 HTRF signal,[1],11.7%
same,relative growth in counter assay,[2],-34.2%
same,relative growth recovery,[3],-13%
Oc1c(I)cc(I)c2cccnc12,inhibition of IKZF1 HTRF signal,[1],-30.6%
same,relative growth in counter assay,[2],-11.2%
same,relative growth recovery,[3],-3.46%
CC(C)/N=c1\cc2n(-c3ccc(Cl)cc3)c3ccccc3nc-2cc1Nc1ccc(Cl)cc1,inhibition of IKZF1 HTRF signal,[1],16.2%
same,relative growth in counter assay,[2],-8.1%
same,relative growth recovery,[3],0.915%
O=S(=O)(O)CCCS(=O)(=O)O,inhibition of IKZF1 HTRF signal,[1],17.9%
same,relative growth in counter assay,[2],1.16%
same,relative growth recovery,[3],-1.31%
CCCCOc1ccc(-c2cncc(C(=O)NCc3cccnc3N3CCOCC3)c2)cc1Cl,inhibition of IKZF1 HTRF signal,[1],-19.5%
same,relative growth in counter assay,[2],-0.15%
same,relative growth recovery,[3],4.37%
NS(=O)(=O)Cc1noc2ccccc12 [zonisamide],inhibition of IKZF1 HTRF signal,[1],-28.2%
same,relative growth in counter assay,[2],2.4%
same,relative growth recovery,[3],-2.26%
C[C@H]1COC2=C1C(=O)C(=O)c1c2ccc2c1CCCC2(C)C [Cryptotanshinone],inhibition of IKZF1 HTRF signal,[1],-30.9%
same,relative growth in counter assay,[2],0.04%
same,relative growth recovery,[3],-0.045%
